Rab9 prom act: activators of Rab9 promoter | Huh7 Rab9 promoter-luciferase reporter, luminescence, 24 h | Potency, µM (top dose mostly 9.22 µM), without a hit: top-dose activation, negative = inhibition, most hits filed as activators | actives 2.8% (n = 320,000) | AID 485297; note: % of control where 0% means no effect; nearly all actives have a fitted effect of over 60% in size
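Luminescence read-out: Huh7 cells stably expressing Rab9-luciferase, treated 24 h with compound at 37 °C, then lysed with luciferase reagent for 10 min at ambient before reading.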
ELG1 genotox: genotoxicity induction in ELG1-luciferase HEK293T cells | Potency, µM (series often up to 46 µM), for the others: at the highest dose activity change, positive = activation, actives largely listed as activators | HEK293T ELG1-luciferase reporter, luminescence, 16 h | actives 1.3% (n = 330,000); note: % of control where 0% means no effect; nearly all actives have a fitted effect of over 60% in size
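After overnight (16 hr) compound treatment at 37 °C, ELG1-luciferase HEK293T cells were lysed with ONE-Glo; luminescence quantified 30 min later at room temperature.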
FLuc counter: counter-screen for miR-21 project: firefly luciferase inhibitors or activators; purified FLuc, Km substrates, luminescence inhibition; Potency, µM (titrated, usually from 57.5 µM), for the others: at the top dose activity change, negative = inhibition, most hits filed as inhibitors; actives 6.9% (n = 360,000);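 note: plate controls were vehicle for no effect and reference inhibitor for full effect; nearly all actives have a fitted effect of over 55% in size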
Target sequence (P08659 whole entry, looked up): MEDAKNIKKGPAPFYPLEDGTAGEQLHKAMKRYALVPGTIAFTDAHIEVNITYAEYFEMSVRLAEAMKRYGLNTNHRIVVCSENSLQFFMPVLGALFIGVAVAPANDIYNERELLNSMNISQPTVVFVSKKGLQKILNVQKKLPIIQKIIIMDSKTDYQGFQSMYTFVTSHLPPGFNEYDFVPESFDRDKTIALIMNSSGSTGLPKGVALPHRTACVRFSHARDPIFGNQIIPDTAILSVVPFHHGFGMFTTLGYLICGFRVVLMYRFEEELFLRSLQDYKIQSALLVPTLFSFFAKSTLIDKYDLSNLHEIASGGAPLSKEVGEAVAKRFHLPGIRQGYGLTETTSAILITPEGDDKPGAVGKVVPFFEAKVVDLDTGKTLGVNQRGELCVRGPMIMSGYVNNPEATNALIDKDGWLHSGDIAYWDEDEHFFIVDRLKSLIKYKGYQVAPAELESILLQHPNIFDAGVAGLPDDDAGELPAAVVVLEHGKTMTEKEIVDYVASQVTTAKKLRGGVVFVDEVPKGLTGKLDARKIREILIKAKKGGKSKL
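Purified P. pyralis luciferase, 10 nM final, with Km-level 10 uM D-luciferin and 10 uM ATP in 50 mM Tris acetate pH 7.5, 10 mM Mg acetate, 0.01% Tween-20, 0.05% BSA; 6-point qHTS titration about 60 µM downward; luminescence read.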
SMN2 splice up: increases expression of the SMN2 splice variant. actives 2.8% (n = 210,000). Potency, µM (doses to about 46.1 µM), without a hit: at the top dose activity change, positive = activation, hits mostly activators. HEK293 SMN2-luciferase splicing reporter, luminescence, 30-36 h; note: % of control where 0% means no effect; nearly all actives have a fitted effect of over 55% in size
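HEK293 cells carry an SMN2 […]–luciferase reporter in which exon 7 inclusion puts luciferase in frame. Cells were plated 10-12 h before compound addition, then incubated 30-36 h at 37C. ONE-Glo luminescence was read; sodium butyrate at 4.5 mM final served as control.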
NPC1 prom act: NPC1 promoter activation. AID 485313. Potency, µM (top dose mostly 9.22 µM), for the others: at the highest dose activation, usual class: activators. actives 2.4% (n = 320,000). Huh7 NPC1 promoter luciferase reporter, 24 h; note: % of control where 0% means no effect; nearly all actives have a fitted effect of over 60% in size
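Luminescence from an NPC1 promoter-driven luciferase reporter in stably transfected Huh7 cells was measured after 24 h compound treatment at 37 °C, followed by 10 min ambient incubation with luciferase detection reagent.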
* marks the source's active call; other numbers are inactive results; [ ] = remark or other dose. Most compounds without a hit are left out; they make up all but 7.4% or so of the library. Calls come from the whole dose curve; as a rule, active = well fitted curve in the direction sought with a large enough effect; inconclusive = small, poorly fitted or top-dose-only effect, or another doubt; inactive = no such curve, though single readings can be large; an effect the other way counts as inactive or inconclusive. Potency is the fitted concentration of half-maximal effect.

Screening CC(C)CCNC(=O)CN(Cc1ccccc1)C(=O)CCC(=O)Nc1ccccn1 returned Rab9 prom act 3%, ELG1 genotox -2%, FLuc counter 1% and NPC1 prom act 3%.
Screening O=C(Nc1nccs1)c1c(O)c2c([nH]c1=O)CCCC2 returned Rab9 prom act 2.2µM*, ELG1 genotox 8%, FLuc counter inconclusive and NPC1 prom act inconclusive.
For O=C1OC(C(=O)Nc2cc(C(F)(F)F)ccc2Cl)Cc2ccccc21 (stereo not drawn) the results were FLuc counter -1% and SMN2 splice up -13%.
Screening C#CCOc1ccc(/C=C2/C(=O)NN(c3ccc(F)cc3)C2=O)cc1OC returned Rab9 prom act -4%, ELG1 genotox 4%, FLuc counter 1.9µM* and NPC1 prom act -4%.
For O=c1[nH]c2ccc(Cl)cc2c(O)c1-c1ccccc1 the results were Rab9 prom act -3%, ELG1 genotox 1%, FLuc counter 9.5µM*, SMN2 splice up 8% and NPC1 prom act 1%.
`O=C(O)c1cccc(N/N=C/c2cn(-c3ccccc3)nc2-c2cccs2)c1` gave Rab9 prom act 2µM*, ELG1 genotox inconclusive, FLuc counter 1.3µM*, SMN2 splice up 14µM* and NPC1 prom act 3.5µM*.
N/C(=N\OC(=O)c1ccc2c(c1)OCO2)c1cccc(Br)c1 was read as Rab9 prom act 4.5µM*, ELG1 genotox inconclusive, FLuc counter 0.13µM* and NPC1 prom act inconclusive.
For Cc1ccc(NCC(=O)Nc2cccc(F)c2)cc1S(=O)(=O)N1CCCCCC1 the results were Rab9 prom act -7%, ELG1 genotox -3%, FLuc counter 4% and NPC1 prom act -8%.
Screening Cn1cccc1C(=O)N1CCC[C@@]2(CCN(c3ccncc3)C2)C1 returned SMN2 splice up -9%.
O=C(/C=C/c1c(F)cccc1Cl)Nc1ncccn1 was read as Rab9 prom act 2.5µM*, ELG1 genotox inconclusive, FLuc counter 15µM*, SMN2 splice up 14µM* and NPC1 prom act 2.8µM*.
Screening Cc1ccc(-c2nc(NCc3cccnc3)c3ccccc3n2)cc1 returned Rab9 prom act 4%, ELG1 genotox 1%, FLuc counter inconclusive, SMN2 splice up 6% and NPC1 prom act 5%.
CN(C(=O)CSc1nc2ccccc2n1CC(=O)N(C)c1ccc(F)cc1)c1ccccc1 was read as FLuc counter -3%.
For COc1cc(C2SCCS2)cc(Br)c1Oc1ncccc1[N+](=O)[O-] the results were Rab9 prom act 0%, ELG1 genotox -5%, FLuc counter 1% and NPC1 prom act 3%.
For N[C@H](C(=O)O)[C@@H](O)c1cnc[nH]1 the results were SMN2 splice up -9%[9.22 µM].
CC(=O)Nc1nc(C)c(-c2csc(Nc3ccccn3)n2)s1 was read as Rab9 prom act 1.6µM*, ELG1 genotox 8%, FLuc counter 11µM*, SMN2 splice up 13µM* and NPC1 prom act 3.5µM*.
Cc1ccc(NC(=O)Cc2ccc(-n3c(C)nc4cccnc43)cc2)cc1C was read as FLuc counter -10%.
Screening Cc1sc2nc(-c3cccs3)oc(=O)c2c1C returned Rab9 prom act -2%, ELG1 genotox 3%, FLuc counter 11µM* and NPC1 prom act 15%.
Screening CC(C)(C)C(=O)[C@H]1[C@H](c2ccccc2)[C@@]2(N=C(c3ccccc3)OC2=O)C2c3ccccc3C=NN21 (stereo partly drawn) returned Rab9 prom act -1%, ELG1 genotox 3%, FLuc counter 15µM*, SMN2 splice up 13% and NPC1 prom act 0%.
Cc1cc(C)n(-c2nc(-c3ccc(Cl)cc3)cs2)n1 was read as Rab9 prom act 3.5µM*, ELG1 genotox inconclusive, FLuc counter 5.4µM*, SMN2 splice up 13% and NPC1 prom act inconclusive.
`Cc1cc(C)n(CCc2nc(-c3ccc(-c4ccccc4)cc3)cs2)n1` gave Rab9 prom act 22%, ELG1 genotox inconclusive, FLuc counter 6.7µM*, SMN2 splice up -49% and NPC1 prom act 24%.
`COc1ccc(S(=O)(=O)Nc2cccc(-c3ccc(N4CCCC4)nn3)c2)cc1F` gave FLuc counter 13µM*.
For O=C1CN(C(=O)CNCc2ccccc2Cl)c2ccccc2N1 the results were Rab9 prom act -3%, ELG1 genotox 1%, FLuc counter 2% and NPC1 prom act 0%.
For CN(C)c1ccc(C(=O)/C=C/c2ccc(Br)cc2)cc1 the results were Rab9 prom act 27%, ELG1 genotox 13%, FLuc counter 1.7µM*, SMN2 splice up 7% and NPC1 prom act 25%.
`COc1ccc(/C=C(\C#N)C(=O)c2cccn2C)cc1` gave Rab9 prom act -2%, ELG1 genotox 1%, FLuc counter 1.5µM* and NPC1 prom act 0%.
Screening C/C=C\C=C/C(=O)Nc1cccc(C2=NOC3(C2)C[C@H](C(N)=O)N(C(=O)CC)C3)c1 (stereo partly drawn) returned Rab9 prom act 3%, ELG1 genotox 0%, FLuc counter 19µM* and NPC1 prom act 1%.
CCc1ccc(NC(=O)C2CCCCC2C(=O)O)cc1 (stereo not drawn) was read as Rab9 prom act -1%, ELG1 genotox -1%, FLuc counter -5%, SMN2 splice up -1% and NPC1 prom act -2%.
`O=c1cc(-c2ccc(OCc3ccccc3)cc2)oc2cc(OCc3ccccc3)cc(OCc3ccccc3)c12` gave ELG1 genotox 7%.
CCC(CC)C(=O)Nc1ccc(Nc2ccccc2)cc1 was read as Rab9 prom act 10%, ELG1 genotox 0%, FLuc counter inconclusive, SMN2 splice up -1% and NPC1 prom act 1%.
`COC(=O)c1cc(-c2ccc3c(c2)OCO3)nc2ccccc12` gave Rab9 prom act 1%, ELG1 genotox -6%, FLuc counter 17µM*, SMN2 splice up -23% and NPC1 prom act -10%.
For COc1ccc(-c2oc3cccnc3c2/C=C/c2ccc(OC)c(OC)c2)cc1 the results were Rab9 prom act 3%, ELG1 genotox 2%, FLuc counter 7.6µM* and NPC1 prom act 2%.
Screening COCCNC(=O)c1cc2oc3ccccc3c2n1C returned Rab9 prom act 3.2µM*, ELG1 genotox inconclusive, FLuc counter 9.5µM* and NPC1 prom act 26%.
Screening COc1ccc(C2CN=NC23CCCc2ccccc2C3=O)cc1 (stereo not drawn) returned Rab9 prom act -1%, ELG1 genotox -4%, FLuc counter -18%, SMN2 splice up -26% and NPC1 prom act -1%.
CC(=O)N1CCc2c(sc3nc(SCC(N)=O)n(-c4ccc(F)c(Cl)c4)c(=O)c23)C1 was read as FLuc counter -1% and SMN2 splice up 10%.
